Our source for the binding signal values is publication PMC7862700, “An all-to-all approach to the identification of sequence-specific readers for epigenetic DNA modifications on cytosine”.

Holding throughout (test): DAPPL (digital affinity profiling via proximity ligation, sequencing); 10 mM Tris-HCl pH 7.5, 50 mM NaCl, 1 mM DTT, 4% glycerol, room temperature, 30 min; GST-TFs on glutathione beads, 16-mer random dsDNA library, 0.1% formaldehyde crosslink after washing; high values mean tight binding
The target of one assay is T1, FLI1 (Homo sapiens, UniProt Q01543 1-452).
T1 sequence: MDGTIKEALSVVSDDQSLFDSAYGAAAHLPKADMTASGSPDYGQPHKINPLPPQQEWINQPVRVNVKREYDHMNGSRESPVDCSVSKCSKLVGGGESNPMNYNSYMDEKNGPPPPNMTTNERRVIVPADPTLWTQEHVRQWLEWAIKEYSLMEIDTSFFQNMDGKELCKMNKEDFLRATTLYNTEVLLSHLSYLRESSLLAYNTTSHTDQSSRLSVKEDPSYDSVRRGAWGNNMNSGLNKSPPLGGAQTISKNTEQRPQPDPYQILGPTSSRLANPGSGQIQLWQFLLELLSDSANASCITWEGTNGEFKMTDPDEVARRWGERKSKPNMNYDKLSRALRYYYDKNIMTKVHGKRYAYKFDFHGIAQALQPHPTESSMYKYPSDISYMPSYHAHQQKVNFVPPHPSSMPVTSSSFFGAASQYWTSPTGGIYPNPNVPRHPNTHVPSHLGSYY
Particulars: protein: recombinant; tags: N-terminal GST; dsDNA, one strand shown. In short, it runs like this: (§1)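 Human transcription factors were made in yeast as GST fusions, captured on glutathione beads and barcoded with DNA. With a tag-only sample included, the pool was incubated with 200 nmole of a random double-stranded 16-mer DNA library in Tris/NaCl/DTT/glycerol buffer at room temperature for 30 min, then crosslinked with 0.1% formaldehyde after washing, ligated by proximity, amplified and sequenced. For binding signal, each hexamer's read frequency for a factor is divided by its frequency for the tag-only sample.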

For a further assay, the target named is T2, ELK1 (Homo sapiens, UniProt P19419 1-428).
T2 sequence: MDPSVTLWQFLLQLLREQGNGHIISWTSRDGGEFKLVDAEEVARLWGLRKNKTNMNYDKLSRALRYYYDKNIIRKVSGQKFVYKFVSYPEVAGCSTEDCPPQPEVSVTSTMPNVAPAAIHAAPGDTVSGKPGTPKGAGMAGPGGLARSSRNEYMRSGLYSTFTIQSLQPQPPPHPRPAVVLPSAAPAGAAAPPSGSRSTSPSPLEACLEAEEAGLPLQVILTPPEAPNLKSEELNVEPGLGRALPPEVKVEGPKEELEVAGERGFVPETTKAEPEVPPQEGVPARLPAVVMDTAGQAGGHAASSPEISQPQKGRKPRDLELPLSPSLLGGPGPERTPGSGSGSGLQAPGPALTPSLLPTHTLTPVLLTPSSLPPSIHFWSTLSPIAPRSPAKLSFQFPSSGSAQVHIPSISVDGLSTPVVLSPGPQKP
Particulars: protein: recombinant; tags: N-terminal GST; dsDNA, one strand shown. In short, it runs like this:
as §1

Another assay has as its target T3, GABPA (Homo sapiens, UniProt Q06546 1-454).
T3 sequence: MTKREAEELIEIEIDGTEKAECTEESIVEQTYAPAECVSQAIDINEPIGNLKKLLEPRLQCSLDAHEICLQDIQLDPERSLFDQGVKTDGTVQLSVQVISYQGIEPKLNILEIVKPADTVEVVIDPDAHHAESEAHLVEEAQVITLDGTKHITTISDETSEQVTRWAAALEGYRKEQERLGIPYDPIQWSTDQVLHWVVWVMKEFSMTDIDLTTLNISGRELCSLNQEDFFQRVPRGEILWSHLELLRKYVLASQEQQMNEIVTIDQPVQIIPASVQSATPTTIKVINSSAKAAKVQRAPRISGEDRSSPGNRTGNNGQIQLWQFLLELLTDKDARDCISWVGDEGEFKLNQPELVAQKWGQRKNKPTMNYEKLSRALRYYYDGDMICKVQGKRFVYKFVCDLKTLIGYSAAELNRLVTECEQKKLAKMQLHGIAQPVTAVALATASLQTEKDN
Particulars: protein: recombinant; tags: N-terminal GST; dsDNA, one strand shown. In short, it runs like this: as §1

Another assay addresses T4, ERG (Homo sapiens, UniProt P11308 1-479).
T4 sequence: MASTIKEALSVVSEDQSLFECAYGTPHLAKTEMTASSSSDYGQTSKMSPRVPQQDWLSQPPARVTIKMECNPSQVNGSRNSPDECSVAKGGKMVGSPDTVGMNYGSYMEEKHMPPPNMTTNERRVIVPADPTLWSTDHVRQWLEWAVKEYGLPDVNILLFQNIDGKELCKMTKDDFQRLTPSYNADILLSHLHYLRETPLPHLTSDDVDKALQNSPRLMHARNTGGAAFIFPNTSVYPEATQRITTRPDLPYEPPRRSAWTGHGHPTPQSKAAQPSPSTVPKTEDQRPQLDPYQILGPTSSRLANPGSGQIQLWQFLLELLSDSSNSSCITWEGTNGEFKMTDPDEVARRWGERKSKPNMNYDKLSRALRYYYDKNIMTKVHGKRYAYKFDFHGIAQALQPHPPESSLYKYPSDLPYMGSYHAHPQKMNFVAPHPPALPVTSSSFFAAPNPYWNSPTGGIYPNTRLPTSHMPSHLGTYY
Conditions: protein: recombinant; tags: N-terminal GST; dsDNA, one strand shown. An outline of the steps: as §1

The target of another assay is ELF1 (Homo sapiens, UniProt P32519 1-619). Conditions: protein: recombinant; tags: N-terminal GST; dsDNA, one strand shown. An outline of the steps: as §1
ELF1, sequence (P32519 whole entry): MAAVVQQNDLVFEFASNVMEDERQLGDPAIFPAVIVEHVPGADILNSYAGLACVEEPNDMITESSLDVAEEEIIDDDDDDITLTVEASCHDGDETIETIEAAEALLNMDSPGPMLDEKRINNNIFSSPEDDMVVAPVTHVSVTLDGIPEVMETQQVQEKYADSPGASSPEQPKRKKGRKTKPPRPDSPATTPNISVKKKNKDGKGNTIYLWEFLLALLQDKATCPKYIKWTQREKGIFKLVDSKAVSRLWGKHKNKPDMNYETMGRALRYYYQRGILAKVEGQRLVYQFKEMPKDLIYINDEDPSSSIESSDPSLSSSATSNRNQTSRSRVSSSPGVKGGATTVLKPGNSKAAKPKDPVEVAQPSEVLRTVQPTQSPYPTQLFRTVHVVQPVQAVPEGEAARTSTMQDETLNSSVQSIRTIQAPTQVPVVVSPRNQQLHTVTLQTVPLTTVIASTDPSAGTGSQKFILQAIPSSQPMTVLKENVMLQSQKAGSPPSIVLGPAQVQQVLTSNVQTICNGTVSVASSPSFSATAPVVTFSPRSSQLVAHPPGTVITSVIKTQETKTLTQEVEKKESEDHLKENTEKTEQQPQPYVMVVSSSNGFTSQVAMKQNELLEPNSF
Another assay has as its target T5, EHF (Homo sapiens, UniProt Q9NZC4 1-300).
T5 sequence: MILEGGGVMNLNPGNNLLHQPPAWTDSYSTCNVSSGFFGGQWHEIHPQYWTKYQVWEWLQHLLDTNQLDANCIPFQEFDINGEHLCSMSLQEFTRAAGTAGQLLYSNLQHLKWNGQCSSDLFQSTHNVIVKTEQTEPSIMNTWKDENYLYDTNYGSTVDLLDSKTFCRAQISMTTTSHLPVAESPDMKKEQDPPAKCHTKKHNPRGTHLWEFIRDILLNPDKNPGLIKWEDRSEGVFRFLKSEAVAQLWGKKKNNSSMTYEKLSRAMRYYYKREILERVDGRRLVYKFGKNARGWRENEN
Conditions: protein: recombinant; tags: N-terminal GST; dsDNA, one strand shown. An outline of the steps:
as §1

A further assay addresses SPI1 (Homo sapiens, UniProt P17947 1-270). Conditions: protein: recombinant; tags: N-terminal GST; dsDNA, one strand shown. An outline of the steps: as §1
The next assay has as its target SPIB (Homo sapiens, UniProt Q01892 1-262). Conditions: protein: recombinant; tags: N-terminal GST; dsDNA, one strand shown. An outline of the steps: as §1
Another assay addresses T6, ELK3 (Homo sapiens, UniProt P41970 1-407).
T6 sequence: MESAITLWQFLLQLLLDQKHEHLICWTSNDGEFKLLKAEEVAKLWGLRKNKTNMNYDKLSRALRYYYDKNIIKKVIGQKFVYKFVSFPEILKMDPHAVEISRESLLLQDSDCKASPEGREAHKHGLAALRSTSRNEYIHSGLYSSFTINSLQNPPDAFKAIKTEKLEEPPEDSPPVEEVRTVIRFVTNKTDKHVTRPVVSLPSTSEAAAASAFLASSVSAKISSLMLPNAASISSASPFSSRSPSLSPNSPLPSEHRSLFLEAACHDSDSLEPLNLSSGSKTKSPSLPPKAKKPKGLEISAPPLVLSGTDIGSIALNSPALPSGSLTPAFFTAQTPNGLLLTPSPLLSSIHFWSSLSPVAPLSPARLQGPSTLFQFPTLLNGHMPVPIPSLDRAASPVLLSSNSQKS
Conditions: protein: recombinant; tags: N-terminal GST; dsDNA, one strand shown. An outline of the steps:
as §1

A further assay concerns the target T7, FEV (Homo sapiens, UniProt Q99581 1-238).
T7 sequence: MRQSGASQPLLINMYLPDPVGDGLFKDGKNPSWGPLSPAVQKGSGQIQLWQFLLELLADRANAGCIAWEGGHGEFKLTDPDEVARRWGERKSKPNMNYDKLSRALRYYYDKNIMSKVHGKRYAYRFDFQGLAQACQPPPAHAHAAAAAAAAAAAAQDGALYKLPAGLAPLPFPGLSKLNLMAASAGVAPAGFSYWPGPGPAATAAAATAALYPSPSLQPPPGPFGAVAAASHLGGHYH
Particulars: protein: recombinant; tags: N-terminal GST; dsDNA, one strand shown. In short, it runs like this:
as §1

A further assay concerns the target ETV5 (Homo sapiens, UniProt P41161 1-510). Conditions: protein: recombinant; tags: N-terminal GST; dsDNA, one strand shown. An outline of the steps: as §1
In the next assay the target is HSF1 (Homo sapiens, UniProt Q00613 1-529). Particulars: protein: recombinant; tags: N-terminal GST; chain copies: 3; dsDNA, one strand shown. In short, it runs like this:
as §1

In another assay the target is T8, SPIC (Homo sapiens, UniProt Q8N5J4 1-248).
T8 sequence: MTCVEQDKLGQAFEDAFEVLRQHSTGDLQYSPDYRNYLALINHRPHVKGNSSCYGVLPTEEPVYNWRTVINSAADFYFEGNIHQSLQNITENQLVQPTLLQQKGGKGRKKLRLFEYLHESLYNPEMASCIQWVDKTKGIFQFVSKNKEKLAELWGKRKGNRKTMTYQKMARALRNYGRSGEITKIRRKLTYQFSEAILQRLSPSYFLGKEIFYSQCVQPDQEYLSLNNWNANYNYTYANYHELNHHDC
Conditions: protein: recombinant; tags: N-terminal GST; dsDNA, one strand shown. In short, it runs like this:
as §1

The target of another assay is ELF4 (Homo sapiens, UniProt Q99607 1-663). Particulars: protein: recombinant; tags: N-terminal GST; dsDNA, one strand shown. An outline of the steps: as §1
ELF4, sequence (Q99607 whole entry): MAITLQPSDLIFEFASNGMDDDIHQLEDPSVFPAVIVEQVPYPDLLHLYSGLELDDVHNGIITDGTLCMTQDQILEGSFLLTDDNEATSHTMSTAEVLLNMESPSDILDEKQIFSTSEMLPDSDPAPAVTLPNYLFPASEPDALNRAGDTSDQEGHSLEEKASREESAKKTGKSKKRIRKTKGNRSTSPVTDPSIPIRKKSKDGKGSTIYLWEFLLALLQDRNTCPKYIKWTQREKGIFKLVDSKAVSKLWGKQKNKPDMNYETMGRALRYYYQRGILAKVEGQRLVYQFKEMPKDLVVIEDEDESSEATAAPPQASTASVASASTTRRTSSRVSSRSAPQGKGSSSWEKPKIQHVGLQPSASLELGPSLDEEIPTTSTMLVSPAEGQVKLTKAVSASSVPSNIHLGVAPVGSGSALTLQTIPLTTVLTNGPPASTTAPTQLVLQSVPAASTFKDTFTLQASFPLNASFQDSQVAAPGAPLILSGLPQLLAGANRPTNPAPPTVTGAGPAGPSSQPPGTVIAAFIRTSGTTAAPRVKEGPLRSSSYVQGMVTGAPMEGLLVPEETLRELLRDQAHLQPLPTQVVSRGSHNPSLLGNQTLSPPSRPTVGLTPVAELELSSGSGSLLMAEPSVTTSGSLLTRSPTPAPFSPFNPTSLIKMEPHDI
The next assay has as its target T9, ELK4 (Homo sapiens, UniProt P28324-2 1-405).
T9 sequence: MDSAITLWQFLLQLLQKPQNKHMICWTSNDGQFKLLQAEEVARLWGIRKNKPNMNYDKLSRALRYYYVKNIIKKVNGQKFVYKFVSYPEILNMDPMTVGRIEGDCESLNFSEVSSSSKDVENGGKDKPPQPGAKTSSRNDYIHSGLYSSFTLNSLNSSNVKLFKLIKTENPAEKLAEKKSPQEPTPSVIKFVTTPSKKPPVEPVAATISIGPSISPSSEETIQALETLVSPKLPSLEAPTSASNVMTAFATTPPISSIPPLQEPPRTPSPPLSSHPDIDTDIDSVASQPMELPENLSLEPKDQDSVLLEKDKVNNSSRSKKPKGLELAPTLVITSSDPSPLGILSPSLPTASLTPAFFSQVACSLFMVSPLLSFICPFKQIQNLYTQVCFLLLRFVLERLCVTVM
Particulars: protein: recombinant; tags: N-terminal GST; dsDNA, one strand shown. In short, it runs like this: as §1

The next assay has as its target T10, ETV2 (Homo sapiens, UniProt O00321 1-342).
T10 sequence: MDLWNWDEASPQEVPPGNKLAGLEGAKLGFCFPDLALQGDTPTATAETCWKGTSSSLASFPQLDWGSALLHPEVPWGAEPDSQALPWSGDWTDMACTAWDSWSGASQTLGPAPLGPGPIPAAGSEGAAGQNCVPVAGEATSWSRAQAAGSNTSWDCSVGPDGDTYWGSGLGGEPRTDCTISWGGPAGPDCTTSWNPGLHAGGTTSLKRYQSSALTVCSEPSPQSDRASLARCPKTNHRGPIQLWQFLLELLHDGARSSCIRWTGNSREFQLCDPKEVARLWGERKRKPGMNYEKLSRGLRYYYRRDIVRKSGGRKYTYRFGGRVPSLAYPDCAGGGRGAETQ
Particulars: protein: recombinant; tags: N-terminal GST; dsDNA, one strand shown. In short, it runs like this:
as §1

Another assay has as its target T11, ELF3 (Homo sapiens, UniProt P78545 1-371).
T11 sequence: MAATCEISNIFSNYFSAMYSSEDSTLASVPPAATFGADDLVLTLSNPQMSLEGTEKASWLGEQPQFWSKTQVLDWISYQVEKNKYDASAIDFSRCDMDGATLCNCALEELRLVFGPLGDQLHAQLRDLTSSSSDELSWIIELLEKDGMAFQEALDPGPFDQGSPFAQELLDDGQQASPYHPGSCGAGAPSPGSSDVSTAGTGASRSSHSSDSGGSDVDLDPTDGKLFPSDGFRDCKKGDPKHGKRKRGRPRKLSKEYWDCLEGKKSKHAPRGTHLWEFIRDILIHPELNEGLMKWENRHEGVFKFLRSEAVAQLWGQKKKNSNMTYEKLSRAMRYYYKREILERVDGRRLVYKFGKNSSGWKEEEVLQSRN
Conditions: protein: recombinant; tags: N-terminal GST; dsDNA, one strand shown. In short, it runs like this:
as §1

Another assay deals with CRX (Homo sapiens, UniProt O43186 1-299). Particulars: protein: recombinant; tags: N-terminal GST; dsDNA, one strand shown. In short, it runs like this: as §1
CRX, sequence (O43186 whole entry): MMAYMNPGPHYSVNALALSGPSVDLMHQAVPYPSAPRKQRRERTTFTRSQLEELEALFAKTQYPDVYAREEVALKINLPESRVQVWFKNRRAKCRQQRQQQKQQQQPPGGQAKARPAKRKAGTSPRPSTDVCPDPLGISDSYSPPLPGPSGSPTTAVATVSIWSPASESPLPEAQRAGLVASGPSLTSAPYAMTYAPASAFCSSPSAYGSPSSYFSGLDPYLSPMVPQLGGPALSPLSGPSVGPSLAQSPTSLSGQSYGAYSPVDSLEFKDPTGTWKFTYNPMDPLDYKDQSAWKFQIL
The next assay has as its target ETV1 (Homo sapiens, UniProt P50549 1-477). Conditions: protein: recombinant; tags: N-terminal GST; dsDNA, one strand shown. In short, it runs like this:
as §1

SPIB, sequence (Q01892 whole entry): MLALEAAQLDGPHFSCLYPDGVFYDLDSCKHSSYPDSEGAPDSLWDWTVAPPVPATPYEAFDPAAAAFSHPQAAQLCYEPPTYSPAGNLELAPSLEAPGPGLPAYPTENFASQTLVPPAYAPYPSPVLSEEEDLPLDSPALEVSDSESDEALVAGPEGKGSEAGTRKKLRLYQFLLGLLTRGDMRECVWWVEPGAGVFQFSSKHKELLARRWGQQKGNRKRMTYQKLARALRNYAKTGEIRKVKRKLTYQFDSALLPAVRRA
ETV5, sequence (P41161 whole entry): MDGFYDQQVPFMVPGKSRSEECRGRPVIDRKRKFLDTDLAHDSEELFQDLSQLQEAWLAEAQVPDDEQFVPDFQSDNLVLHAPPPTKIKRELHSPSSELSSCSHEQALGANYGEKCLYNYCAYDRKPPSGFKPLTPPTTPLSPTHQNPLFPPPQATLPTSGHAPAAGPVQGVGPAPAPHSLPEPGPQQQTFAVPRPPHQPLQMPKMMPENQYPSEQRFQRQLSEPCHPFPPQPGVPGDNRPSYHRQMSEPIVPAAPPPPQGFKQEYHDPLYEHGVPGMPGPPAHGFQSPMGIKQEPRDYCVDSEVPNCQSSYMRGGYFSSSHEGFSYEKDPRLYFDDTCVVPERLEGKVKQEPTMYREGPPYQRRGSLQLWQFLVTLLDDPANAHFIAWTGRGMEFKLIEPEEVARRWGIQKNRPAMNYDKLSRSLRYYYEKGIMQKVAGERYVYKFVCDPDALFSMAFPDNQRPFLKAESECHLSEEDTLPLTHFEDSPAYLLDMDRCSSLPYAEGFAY
ETV1, sequence (P50549 whole entry): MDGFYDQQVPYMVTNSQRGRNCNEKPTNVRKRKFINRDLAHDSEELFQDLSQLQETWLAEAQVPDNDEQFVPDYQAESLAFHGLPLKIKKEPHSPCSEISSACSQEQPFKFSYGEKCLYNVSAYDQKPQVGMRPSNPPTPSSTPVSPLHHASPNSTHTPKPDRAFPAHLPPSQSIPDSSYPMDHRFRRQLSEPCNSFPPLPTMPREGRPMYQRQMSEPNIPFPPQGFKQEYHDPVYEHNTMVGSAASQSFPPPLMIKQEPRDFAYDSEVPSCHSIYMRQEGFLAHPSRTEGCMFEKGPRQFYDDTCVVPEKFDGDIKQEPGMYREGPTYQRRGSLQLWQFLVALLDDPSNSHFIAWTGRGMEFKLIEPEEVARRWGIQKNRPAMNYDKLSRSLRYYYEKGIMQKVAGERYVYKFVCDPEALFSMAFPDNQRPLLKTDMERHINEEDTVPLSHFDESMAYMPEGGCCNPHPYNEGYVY
HSF1, sequence (Q00613 whole entry): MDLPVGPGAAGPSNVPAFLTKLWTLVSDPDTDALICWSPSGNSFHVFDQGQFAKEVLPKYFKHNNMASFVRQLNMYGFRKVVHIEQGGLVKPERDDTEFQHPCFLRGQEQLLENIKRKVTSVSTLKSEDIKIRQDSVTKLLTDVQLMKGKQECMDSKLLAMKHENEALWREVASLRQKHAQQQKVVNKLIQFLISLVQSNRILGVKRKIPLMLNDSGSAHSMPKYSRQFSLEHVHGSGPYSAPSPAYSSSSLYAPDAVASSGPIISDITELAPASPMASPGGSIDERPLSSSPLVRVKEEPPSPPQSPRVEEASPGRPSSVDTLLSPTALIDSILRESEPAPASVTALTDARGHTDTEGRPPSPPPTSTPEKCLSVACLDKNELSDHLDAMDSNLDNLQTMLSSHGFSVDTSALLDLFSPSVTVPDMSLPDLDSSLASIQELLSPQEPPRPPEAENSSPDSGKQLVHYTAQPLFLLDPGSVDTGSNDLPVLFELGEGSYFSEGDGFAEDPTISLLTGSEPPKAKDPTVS

Take TCCCGT: the binding signal with FLI1 is 1.24 fold enrichment (6-mer frequency, TF over GST control); in the assay with ELK1, 1.23 fold enrichment (6-mer frequency, TF over GST control); with GABPA, 1.26 fold enrichment (6-mer frequency, TF over GST control); in the assay with ERG, 1.37 fold enrichment (6-mer frequency, TF over GST control); with ELF1, 1.26 fold enrichment (6-mer frequency, TF over GST control); with EHF, 1.35 fold enrichment (6-mer frequency, TF over GST control). Moreover, the binding signal with SPI1 was 1.43 fold enrichment (6-mer frequency, TF over GST control); with SPIB, 1.3 fold enrichment (6-mer frequency, TF over GST control); with ELK3, 1.3 fold enrichment (6-mer frequency, TF over GST control); with FEV, 1.3 fold enrichment (6-mer frequency, TF over GST control); in the assay with ETV5, 1.38 fold enrichment (6-mer frequency, TF over GST control); with HSF1, 1.35 fold enrichment (6-mer frequency, TF over GST control). Moreover, the binding signal with SPIC is 1.28 fold enrichment (6-mer frequency, TF over GST control); in the assay with ELF4, 1.23 fold enrichment (6-mer frequency, TF over GST control); with ELK4, 1.41 fold enrichment (6-mer frequency, TF over GST control); in the assay with ETV2 it was 1.29 fold enrichment (6-mer frequency, TF over GST control); with ELF3 it was 1.37 fold enrichment (6-mer frequency, TF over GST control); with CRX, 1.18 fold enrichment (6-mer frequency, TF over GST control). Also, the binding signal with ETV1 was 1.3 fold enrichment (6-mer frequency, TF over GST control).
